Data reported in ChEMBL document CHEMBL1961873, “Compounds: GSK PKIS; Assays: Nanosyn kinase panel” (2012).

What was measured:
[1] = biological target: Tyrosine-protein kinase CSK (Homo sapiens) (UniProt P41240); details: at 1 µM;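 further: each value is an averaged inhibition reading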
[2] = biological target: T1, Discoidin domain-containing receptor 2 (Homo sapiens) (UniProt Q16832); details: at 0.1 µM
T1 sequence (whole entry): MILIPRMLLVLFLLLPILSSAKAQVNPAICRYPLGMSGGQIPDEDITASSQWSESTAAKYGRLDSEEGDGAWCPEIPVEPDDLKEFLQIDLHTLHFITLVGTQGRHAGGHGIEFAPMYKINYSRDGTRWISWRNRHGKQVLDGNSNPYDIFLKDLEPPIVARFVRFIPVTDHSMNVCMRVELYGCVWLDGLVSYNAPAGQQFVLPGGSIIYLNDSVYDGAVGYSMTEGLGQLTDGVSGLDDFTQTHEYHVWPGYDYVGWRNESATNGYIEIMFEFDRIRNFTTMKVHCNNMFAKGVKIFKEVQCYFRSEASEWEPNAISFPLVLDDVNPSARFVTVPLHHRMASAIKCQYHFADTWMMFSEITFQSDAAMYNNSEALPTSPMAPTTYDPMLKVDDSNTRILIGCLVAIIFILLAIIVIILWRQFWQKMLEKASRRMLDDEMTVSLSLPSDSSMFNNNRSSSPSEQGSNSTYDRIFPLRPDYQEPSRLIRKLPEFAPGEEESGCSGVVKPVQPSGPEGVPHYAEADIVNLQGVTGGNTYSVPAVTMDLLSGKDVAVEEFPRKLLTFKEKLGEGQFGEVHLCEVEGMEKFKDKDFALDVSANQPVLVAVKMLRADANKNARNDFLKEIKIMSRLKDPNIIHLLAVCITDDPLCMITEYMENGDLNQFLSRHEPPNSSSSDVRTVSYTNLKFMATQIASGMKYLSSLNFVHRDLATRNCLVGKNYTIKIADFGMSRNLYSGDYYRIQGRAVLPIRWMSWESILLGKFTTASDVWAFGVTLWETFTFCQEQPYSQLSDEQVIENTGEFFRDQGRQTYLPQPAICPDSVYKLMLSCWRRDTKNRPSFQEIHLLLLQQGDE

[3] = biological target: T1, Discoidin domain-containing receptor 2 (Homo sapiens); details: at 1 µM
[4] = biological target: Epidermal growth factor receptor (Homo sapiens) (UniProt P00533); details: at 0.1 µM
Chain of Epidermal growth factor receptor (Homo sapiens) (P00533 whole entry): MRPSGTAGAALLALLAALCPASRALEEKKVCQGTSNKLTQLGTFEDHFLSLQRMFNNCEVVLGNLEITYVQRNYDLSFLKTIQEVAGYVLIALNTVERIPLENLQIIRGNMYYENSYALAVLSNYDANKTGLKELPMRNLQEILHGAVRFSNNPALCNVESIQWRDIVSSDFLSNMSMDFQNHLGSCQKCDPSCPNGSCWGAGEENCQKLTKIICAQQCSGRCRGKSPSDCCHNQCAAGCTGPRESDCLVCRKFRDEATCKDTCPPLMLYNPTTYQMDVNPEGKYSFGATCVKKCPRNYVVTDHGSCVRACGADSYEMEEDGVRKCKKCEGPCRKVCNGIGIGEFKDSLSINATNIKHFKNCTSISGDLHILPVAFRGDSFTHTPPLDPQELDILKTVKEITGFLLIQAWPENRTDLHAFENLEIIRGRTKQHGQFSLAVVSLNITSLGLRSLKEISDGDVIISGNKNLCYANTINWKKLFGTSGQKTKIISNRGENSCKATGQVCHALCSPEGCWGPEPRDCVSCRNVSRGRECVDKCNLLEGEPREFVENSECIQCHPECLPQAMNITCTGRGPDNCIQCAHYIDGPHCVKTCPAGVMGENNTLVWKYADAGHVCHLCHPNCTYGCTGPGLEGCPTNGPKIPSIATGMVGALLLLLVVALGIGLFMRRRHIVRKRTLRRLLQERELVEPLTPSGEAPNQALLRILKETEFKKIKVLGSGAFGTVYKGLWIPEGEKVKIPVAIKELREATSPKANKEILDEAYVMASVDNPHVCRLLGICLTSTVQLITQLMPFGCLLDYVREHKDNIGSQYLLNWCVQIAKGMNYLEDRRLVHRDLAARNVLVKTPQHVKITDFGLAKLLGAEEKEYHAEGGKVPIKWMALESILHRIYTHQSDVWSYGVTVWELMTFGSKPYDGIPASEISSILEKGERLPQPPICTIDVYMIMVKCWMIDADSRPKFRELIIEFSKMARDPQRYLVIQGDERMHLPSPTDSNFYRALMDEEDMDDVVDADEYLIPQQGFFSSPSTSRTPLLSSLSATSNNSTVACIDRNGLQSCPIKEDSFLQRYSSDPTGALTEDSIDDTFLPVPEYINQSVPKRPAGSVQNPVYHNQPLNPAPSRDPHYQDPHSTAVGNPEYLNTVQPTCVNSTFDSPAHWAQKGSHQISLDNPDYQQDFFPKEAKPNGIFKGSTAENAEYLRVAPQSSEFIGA

[5] = biological target: Epidermal growth factor receptor (Homo sapiens) (UniProt P00533); details: at 1 µM
[6] = tested on: Epidermal growth factor receptor (Homo sapiens), P00533 [L858R]; details: at 0.1 µM
[7] = tested on: Epidermal growth factor receptor (Homo sapiens), P00533 [L858R]; details: at 1 µM
[8] = tested on: Epidermal growth factor receptor (Homo sapiens), P00533 [L861Q]; details: at 0.1 µM
Chain of Epidermal growth factor receptor (Homo sapiens), P00533 [L861Q] (P00533 whole entry L861Q): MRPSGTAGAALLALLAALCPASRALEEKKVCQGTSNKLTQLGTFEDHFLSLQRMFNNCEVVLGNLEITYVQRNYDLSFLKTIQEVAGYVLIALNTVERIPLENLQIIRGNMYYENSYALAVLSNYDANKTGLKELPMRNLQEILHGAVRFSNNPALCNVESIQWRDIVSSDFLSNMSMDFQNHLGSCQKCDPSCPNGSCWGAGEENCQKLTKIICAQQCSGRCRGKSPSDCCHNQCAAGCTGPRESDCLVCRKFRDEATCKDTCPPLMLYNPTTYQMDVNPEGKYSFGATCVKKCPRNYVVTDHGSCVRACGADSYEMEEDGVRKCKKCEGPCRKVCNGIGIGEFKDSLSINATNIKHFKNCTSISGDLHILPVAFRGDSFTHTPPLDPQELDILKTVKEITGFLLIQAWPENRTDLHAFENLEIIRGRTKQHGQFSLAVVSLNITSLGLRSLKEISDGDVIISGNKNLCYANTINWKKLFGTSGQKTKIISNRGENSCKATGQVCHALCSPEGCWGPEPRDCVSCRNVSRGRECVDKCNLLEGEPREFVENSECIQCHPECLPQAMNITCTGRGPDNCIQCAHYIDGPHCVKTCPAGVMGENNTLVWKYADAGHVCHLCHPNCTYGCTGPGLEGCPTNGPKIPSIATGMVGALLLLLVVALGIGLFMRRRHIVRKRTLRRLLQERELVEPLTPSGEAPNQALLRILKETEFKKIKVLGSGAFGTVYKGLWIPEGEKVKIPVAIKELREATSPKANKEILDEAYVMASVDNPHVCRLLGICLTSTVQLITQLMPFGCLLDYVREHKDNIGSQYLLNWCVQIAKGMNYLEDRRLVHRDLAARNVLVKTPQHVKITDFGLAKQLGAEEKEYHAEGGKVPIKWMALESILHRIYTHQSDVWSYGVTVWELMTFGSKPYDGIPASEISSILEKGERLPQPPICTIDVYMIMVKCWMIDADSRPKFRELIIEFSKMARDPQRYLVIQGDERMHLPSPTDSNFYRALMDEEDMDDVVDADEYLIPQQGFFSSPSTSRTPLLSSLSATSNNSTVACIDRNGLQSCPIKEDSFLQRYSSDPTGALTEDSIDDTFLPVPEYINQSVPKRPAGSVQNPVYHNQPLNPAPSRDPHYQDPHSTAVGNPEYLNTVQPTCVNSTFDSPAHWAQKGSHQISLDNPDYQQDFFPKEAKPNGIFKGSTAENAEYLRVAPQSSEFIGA

[9] = tested on: Epidermal growth factor receptor (Homo sapiens), P00533 [L861Q]; details: at 1 µM
[10] = tested on: Epidermal growth factor receptor (Homo sapiens), P00533 [T790M]; details: at 0.1 µM
Chain of Epidermal growth factor receptor (Homo sapiens), P00533 [T790M] (P00533 whole entry T790M): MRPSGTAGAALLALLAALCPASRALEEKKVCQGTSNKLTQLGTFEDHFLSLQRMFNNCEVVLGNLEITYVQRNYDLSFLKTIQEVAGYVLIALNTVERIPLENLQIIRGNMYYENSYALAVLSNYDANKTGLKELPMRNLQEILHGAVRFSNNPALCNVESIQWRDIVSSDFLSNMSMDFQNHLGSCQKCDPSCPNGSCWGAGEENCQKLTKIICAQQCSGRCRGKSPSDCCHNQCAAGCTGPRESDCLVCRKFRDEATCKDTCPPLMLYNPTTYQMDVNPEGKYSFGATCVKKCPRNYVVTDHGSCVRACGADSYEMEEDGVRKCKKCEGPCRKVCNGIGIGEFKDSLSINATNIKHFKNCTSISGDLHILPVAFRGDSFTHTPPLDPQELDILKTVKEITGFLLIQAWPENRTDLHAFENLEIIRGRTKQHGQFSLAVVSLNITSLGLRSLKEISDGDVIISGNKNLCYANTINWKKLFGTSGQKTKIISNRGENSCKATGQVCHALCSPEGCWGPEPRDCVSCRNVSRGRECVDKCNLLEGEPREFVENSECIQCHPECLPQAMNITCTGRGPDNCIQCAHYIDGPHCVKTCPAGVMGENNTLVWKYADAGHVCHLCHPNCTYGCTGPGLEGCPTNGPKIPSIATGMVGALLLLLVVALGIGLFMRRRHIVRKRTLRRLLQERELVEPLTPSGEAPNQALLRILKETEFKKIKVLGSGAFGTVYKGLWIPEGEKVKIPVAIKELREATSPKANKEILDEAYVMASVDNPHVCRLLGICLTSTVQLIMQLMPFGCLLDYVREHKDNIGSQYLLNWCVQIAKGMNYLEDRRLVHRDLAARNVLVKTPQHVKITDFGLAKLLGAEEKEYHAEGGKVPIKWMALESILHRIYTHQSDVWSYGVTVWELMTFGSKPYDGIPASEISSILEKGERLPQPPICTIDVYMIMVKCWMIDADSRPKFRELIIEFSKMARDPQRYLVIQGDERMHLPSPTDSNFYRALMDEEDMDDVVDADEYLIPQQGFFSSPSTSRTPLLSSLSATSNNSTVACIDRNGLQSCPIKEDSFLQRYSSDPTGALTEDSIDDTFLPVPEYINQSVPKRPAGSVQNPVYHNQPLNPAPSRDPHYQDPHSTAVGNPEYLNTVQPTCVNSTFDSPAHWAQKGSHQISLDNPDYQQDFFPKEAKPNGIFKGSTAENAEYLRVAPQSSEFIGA

[11] = tested on: Epidermal growth factor receptor (Homo sapiens), P00533 [T790M]; details: at 1 µM
[12] = tested on: Epidermal growth factor receptor (Homo sapiens), P00533 [L858R,T790M]; details: at 0.1 µM
[13] = tested on: Epidermal growth factor receptor (Homo sapiens), P00533 [L858R,T790M]; details: at 1 µM
[14] = biological target: Ephrin type-A receptor 2 (Homo sapiens) (UniProt P29317); details: at 0.1 µM
[15] = biological target: Ephrin type-A receptor 2 (Homo sapiens) (UniProt P29317); details: at 1 µM
[16] = biological target: T2, Ephrin type-A receptor 3 (Homo sapiens) (UniProt P29320); details: at 0.1 µM
T2 sequence (whole entry): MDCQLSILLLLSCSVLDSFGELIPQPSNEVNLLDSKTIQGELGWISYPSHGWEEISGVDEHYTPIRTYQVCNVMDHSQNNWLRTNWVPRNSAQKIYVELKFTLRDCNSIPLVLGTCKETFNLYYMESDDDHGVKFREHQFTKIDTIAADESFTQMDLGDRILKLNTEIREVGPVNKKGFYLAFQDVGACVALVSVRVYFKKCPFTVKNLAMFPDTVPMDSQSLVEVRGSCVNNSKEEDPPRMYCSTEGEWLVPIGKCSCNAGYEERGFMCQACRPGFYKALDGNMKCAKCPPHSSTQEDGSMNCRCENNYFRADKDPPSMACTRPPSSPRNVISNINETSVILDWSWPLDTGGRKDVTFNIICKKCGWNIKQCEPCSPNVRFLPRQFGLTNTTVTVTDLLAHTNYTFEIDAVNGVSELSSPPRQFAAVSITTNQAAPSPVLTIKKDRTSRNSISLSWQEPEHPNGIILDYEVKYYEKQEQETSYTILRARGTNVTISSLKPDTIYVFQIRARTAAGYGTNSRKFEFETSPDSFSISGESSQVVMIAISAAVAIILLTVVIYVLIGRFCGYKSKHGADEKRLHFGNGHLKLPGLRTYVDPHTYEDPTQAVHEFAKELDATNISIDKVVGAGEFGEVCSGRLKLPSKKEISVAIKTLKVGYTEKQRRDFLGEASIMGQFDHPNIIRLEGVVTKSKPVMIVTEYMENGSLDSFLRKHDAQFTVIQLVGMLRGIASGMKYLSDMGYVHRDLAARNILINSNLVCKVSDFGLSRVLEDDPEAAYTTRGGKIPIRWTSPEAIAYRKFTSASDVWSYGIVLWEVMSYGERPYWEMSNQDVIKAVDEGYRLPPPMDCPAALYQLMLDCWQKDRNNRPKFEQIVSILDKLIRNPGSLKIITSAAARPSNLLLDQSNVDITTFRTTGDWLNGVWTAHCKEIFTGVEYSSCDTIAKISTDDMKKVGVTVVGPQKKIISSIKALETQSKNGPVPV

[17] = biological target: T2, Ephrin type-A receptor 3 (Homo sapiens); details: at 1 µM
[18] = biological target: Ephrin type-A receptor 4 (Homo sapiens) (UniProt P54764); details: at 0.1 µM
Chain of Ephrin type-A receptor 4 (Homo sapiens) (P54764 whole entry): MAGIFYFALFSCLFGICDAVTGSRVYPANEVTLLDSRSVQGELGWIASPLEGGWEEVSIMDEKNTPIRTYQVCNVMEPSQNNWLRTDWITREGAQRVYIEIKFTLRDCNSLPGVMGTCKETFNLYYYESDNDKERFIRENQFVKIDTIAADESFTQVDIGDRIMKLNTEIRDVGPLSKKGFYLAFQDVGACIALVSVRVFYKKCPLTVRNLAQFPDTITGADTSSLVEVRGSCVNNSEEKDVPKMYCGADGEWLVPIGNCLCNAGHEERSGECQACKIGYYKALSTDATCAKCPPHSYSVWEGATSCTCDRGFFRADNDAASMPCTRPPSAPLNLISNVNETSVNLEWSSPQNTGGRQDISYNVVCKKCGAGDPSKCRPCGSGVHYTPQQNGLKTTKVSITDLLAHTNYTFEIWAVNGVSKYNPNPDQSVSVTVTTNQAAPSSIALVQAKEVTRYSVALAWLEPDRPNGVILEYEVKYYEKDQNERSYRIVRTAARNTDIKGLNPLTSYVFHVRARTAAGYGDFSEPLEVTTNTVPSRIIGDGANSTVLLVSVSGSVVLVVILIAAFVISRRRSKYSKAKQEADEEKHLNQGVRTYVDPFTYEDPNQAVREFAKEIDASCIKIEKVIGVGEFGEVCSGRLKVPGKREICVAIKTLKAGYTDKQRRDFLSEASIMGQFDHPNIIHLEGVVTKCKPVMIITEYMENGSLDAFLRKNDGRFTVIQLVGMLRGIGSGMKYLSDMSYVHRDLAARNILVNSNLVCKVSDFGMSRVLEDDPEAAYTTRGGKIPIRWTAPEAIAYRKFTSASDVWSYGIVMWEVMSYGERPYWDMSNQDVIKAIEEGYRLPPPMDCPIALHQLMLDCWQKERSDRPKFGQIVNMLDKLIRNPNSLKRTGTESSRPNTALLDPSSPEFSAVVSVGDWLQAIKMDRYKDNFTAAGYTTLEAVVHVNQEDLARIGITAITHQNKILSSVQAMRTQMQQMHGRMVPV

[19] = biological target: Ephrin type-A receptor 4 (Homo sapiens) (UniProt P54764); details: at 1 µM
[20] = biological target: T3, Ephrin type-B receptor 2 (Homo sapiens) (UniProt P29323); details: at 0.1 µM;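 further: reported as mean inhibition of EPHB2, from the GSK PKIS dataset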
T3 sequence (whole entry): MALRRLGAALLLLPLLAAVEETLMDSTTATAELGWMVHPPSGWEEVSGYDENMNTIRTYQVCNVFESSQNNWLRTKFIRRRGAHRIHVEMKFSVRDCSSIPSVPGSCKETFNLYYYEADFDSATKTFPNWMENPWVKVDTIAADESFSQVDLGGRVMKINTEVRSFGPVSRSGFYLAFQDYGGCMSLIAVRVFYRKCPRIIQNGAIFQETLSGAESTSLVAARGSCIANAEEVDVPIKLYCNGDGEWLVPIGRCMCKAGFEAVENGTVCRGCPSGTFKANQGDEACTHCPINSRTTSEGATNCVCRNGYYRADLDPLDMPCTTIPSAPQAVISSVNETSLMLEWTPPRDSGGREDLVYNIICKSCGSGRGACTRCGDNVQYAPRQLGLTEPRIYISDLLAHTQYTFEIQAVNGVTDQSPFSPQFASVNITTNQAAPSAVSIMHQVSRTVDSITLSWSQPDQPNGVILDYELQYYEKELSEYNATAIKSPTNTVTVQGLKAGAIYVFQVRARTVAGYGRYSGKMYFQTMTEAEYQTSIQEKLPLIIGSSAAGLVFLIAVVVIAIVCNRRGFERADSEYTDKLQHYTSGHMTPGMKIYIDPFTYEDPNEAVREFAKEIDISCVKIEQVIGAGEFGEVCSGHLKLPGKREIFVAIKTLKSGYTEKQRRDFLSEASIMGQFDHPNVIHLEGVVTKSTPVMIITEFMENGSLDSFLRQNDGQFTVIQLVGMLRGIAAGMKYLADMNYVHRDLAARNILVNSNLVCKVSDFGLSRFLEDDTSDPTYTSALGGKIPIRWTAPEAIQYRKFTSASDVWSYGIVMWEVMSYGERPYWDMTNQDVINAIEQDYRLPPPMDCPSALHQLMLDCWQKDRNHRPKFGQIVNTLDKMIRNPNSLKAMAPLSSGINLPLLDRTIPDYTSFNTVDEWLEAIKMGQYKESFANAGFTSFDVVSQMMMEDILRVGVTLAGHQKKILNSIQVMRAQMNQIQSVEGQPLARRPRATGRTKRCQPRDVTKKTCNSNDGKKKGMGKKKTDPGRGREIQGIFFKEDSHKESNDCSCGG

Chain of Tyrosine-protein kinase CSK (Homo sapiens) (P41240 2-450 limits assumed): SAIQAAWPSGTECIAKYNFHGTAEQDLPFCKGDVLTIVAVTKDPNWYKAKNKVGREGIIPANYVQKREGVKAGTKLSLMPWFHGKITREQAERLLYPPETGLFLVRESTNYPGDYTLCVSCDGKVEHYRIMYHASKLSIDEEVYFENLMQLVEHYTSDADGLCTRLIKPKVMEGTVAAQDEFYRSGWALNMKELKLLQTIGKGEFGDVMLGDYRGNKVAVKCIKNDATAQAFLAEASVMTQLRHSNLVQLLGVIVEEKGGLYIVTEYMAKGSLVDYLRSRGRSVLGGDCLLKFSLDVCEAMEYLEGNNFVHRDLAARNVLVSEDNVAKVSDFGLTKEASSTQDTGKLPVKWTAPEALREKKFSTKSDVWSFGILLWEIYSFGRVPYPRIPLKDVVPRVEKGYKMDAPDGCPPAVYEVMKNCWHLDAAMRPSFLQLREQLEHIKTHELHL

## COc1cccc(/C=N/Nc2ncnc3c2cnn3-c2cccc(OC)c2)c1
[1]
  inhibition: 3.91%
[2]
  inhibition: 1.34%
[3]
  inhibition: 2.5%
[4]
  inhibition: 1.31%
[5]
  inhibition: 2.97%
[6]
  inhibition: 2.05%
[7]
  inhibition: 8.79%
[8]
  inhibition: 1.95%
[9]
  inhibition: 4.05%
[10]
  inhibition: 0.54%
[11]
  inhibition: 2.12%
[12]
  inhibition: 2.14%
[13]
  inhibition: 2.04%
[14]
  inhibition: -1.3%
[15]
  inhibition: -1.94%
[16]
  inhibition: 1.72%
[17]
  inhibition: 3.83%
[18]
  inhibition: 6.9%
[19]
  inhibition: 9.69%
[20]
  inhibition: 8.19%

## O=C(Nc1n[nH]c2cc(-c3ccccc3)ccc12)C1CC1
[1]
  inhibition: 4.74%
[2]
  inhibition: 1.43%
[3]
  inhibition: 5.94%
[4]
  inhibition: 3.06%
[5]
  inhibition: 6.49%
[6]
  inhibition: 2.84%
[7]
  inhibition: 5.13%
[8]
  inhibition: 4.05%
[9]
  inhibition: 0.82%
[10]
  inhibition: 2.65%
[11]
  inhibition: 4.64%
[12]
  inhibition: 2.81%
[13]
  inhibition: 3.37%
[14]
  inhibition: 1.75%
[15]
  inhibition: 3.8%
[16]
  inhibition: 5.17%
[17]
  inhibition: 6.3%
[18]
  inhibition: 6.13%
[19]
  inhibition: 18.9%
[20]
  inhibition: 6.68%

## CCS(=O)(=O)c1ccc(OC)c(Nc2ncc(-c3cccc(-c4ccccc4F)c3)o2)c1
[1]
  inhibition: 4.82%
[2]
  inhibition: 4.99%
[3]
  inhibition: 30.8%
[4]
  inhibition: 4.07%
[5]
  inhibition: 23.3%
[6]
  inhibition: 14.1%
[7]
  inhibition: 62.1%
[8]
  inhibition: 4.78%
[9]
  inhibition: 24.4%
[10]
  inhibition: -1.94%
[11]
  inhibition: 0.84%
[12]
  inhibition: 3.32%
[13]
  inhibition: 5.25%
[14]
  inhibition: -1.44%
[15]
  inhibition: -0.56%
[16]
  inhibition: -1.38%
[17]
  inhibition: 4.18%
[18]
  inhibition: 2.37%
[19]
  inhibition: 2.94%
[20]
  inhibition: 5.91%

## Fc1ccc(-c2ncn(CCCN3CCOCC3)c2-c2ccncc2)cc1
[1]
  inhibition: -6.18%
[2]
  inhibition: 0.11%
[3]
  inhibition: -0.13%
[4]
  inhibition: 0.44%
[5]
  inhibition: 1.09%
[6]
  inhibition: -0.51%
[7]
  inhibition: -2.87%
[8]
  inhibition: -1.64%
[9]
  inhibition: -2.82%
[10]
  inhibition: -1.82%
[11]
  inhibition: -1.55%
[12]
  inhibition: -3.9%
[13]
  inhibition: 1.72%
[14]
  inhibition: 0.95%
[15]
  inhibition: 1.3%
[16]
  inhibition: 1.04%
[17]
  inhibition: 0.84%
[18]
  inhibition: 1.1%
[19]
  inhibition: -5.4%
[20]
  inhibition: -4.85%

## COc1ccc(C2=C(N3CCc4ccccc43)C(=O)NC2=O)cc1
[1]
  inhibition: 9.3%
[2]
  inhibition: 1.75%
[3]
  inhibition: 1.87%
[4]
  inhibition: 1.18%
[5]
  inhibition: 3.59%
[6]
  inhibition: 7.35%
[7]
  inhibition: 7.13%
[8]
  inhibition: 4.49%
[9]
  inhibition: 6.05%
[10]
  inhibition: 3.62%
[11]
  inhibition: 2.96%
[12]
  inhibition: 1.12%
[13]
  inhibition: 2.08%
[14]
  inhibition: 2.52%
[15]
  inhibition: 0.56%
[16]
  inhibition: 7.52%
[17]
  inhibition: 5.91%
[18]
  inhibition: 10.6%
[19]
  inhibition: 12.4%
[20]
  inhibition: 11%

## Cc1ccc(NC(=O)c2ccoc2)cc1-c1ccc(C(=O)NCC2CC2)cc1
[1]
  inhibition: 0.18%
[2]
  inhibition: 1.48%
[3]
  inhibition: 2.43%
[4]
  inhibition: 3.14%
[5]
  inhibition: 6.36%
[6]
  inhibition: 3.23%
[7]
  inhibition: 1%
[8]
  inhibition: 0.74%
[9]
  inhibition: 0.37%
[10]
  inhibition: 1.63%
[11]
  inhibition: 0.9%
[12]
  inhibition: 2.36%
[13]
  inhibition: 1.46%
[14]
  inhibition: 0.92%
[15]
  inhibition: -0.44%
[16]
  inhibition: 1.99%
[17]
  inhibition: 2.02%
[18]
  inhibition: 5.05%
[19]
  inhibition: 6.13%
[20]
  inhibition: 2.46%

## COc1cc2ncn(-c3cc(OCCc4ccccc4)c(C(N)=O)s3)c2cc1OC
[1]
  inhibition: 2.94%
[2]
  inhibition: 0.75%
[3]
  inhibition: 2.48%
[4]
  inhibition: 7.08%
[5]
  inhibition: 7.65%
[6]
  inhibition: 2.45%
[7]
  inhibition: 9.43%
[8]
  inhibition: 0.8%
[9]
  inhibition: 0.3%
[10]
  inhibition: 0.19%
[11]
  inhibition: 0.49%
[12]
  inhibition: 0.55%
[13]
  inhibition: 4.9%
[14]
  inhibition: 1.97%
[15]
  inhibition: 0.66%
[16]
  inhibition: 3.06%
[17]
  inhibition: 4.07%
[18]
  inhibition: 4.63%
[19]
  inhibition: 3.61%
[20]
  inhibition: 3.87%
